Out of some 320,000 compounds screened, about 8,000 (2.5%) were called active. Shown is part of a subset that was picked to be rich in actives. Values without a mark were called inactive. Cut-off read from the data, not from the text of the source: active = activation above about 47%; inactive = the rest.

The target in the assay is Aryl hydrocarbon receptor (Homo sapiens) (UniProt P35869). Put plainly: AHR activators, primary screen, cell-based, luminescence, luciferase reporter, human (AID 2796).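 Note: 0% = vehicle wells and 100% = reference agonist.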 Conditions: AHR-responsive luciferase reporter cells, at 5 µM, hits give high values. Background: Reporter assays use an easily measured gene product as a stand-in for the process of interest.
Sequence of Aryl hydrocarbon receptor (Homo sapiens) (P35869 whole entry, looked up): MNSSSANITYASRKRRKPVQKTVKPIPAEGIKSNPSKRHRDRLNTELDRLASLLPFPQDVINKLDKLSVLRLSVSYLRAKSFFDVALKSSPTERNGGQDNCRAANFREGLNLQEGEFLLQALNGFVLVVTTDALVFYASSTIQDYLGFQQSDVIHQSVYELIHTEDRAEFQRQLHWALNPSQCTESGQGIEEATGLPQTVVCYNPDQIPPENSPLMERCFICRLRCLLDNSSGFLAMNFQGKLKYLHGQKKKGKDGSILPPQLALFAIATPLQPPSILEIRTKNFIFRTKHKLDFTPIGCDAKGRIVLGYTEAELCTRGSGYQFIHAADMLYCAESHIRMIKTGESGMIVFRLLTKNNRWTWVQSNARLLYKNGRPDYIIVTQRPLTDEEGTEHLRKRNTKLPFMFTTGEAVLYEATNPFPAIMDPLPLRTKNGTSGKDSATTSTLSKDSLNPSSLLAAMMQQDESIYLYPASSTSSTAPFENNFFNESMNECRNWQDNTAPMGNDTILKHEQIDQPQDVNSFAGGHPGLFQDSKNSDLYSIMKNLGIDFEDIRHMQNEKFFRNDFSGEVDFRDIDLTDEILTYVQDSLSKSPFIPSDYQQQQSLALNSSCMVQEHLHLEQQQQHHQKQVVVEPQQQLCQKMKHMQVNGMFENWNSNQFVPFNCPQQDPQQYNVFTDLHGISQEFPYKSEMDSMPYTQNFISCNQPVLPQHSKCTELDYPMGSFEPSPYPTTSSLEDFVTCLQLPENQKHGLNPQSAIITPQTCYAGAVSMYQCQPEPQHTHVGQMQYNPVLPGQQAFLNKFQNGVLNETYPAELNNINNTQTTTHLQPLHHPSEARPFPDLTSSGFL
In the case of `O=C(Cn1cnc2ccccc2c1=O)NCC1COc2ccccc2O1` (stereo not given), the activation is 0.29%.

As to `O=[N+]([O-])c1cccc(C2=NCCS2)c1`, the activation is 0.6%. In the case of `c1ccc(C2=Nc3cccc4cccc(c34)N2)cc1`, the activation is 19.3%. For `Cc1ccc(-c2noc(CNC(=O)c3ccoc3C)n2)cc1` the value was 6.22%. The figure for `Nc1[nH][nH]c(=O)c1N=Nc1ccc2c(c1)OCO2` is 96.5% (active). The figure for `CC1=C(C(=O)OCc2ccccc2)C(c2ccco2)n2ncnc2N1` (stereo not given) is 1.22%; for `CN(CCC1CCOCC1)C(=O)CC1C(=O)NCCN1Cc1cccc(F)c1` (stereo not given) it is -2.39%; for `Cc1nc(SCC(=O)N2CCc3ccccc3C2)c2c(C)c(C)sc2n1` it is 3.83%. Consider `Cn1ccc(=Nc2ccc(NC(=O)c3ccc(N=c4ccn(C)c5ccc([N+](=O)[O-])cc45)cc3)cc2)cc1`, for which the activation is 2.76%. For the molecule `CC(NC(=O)c1cc(=O)[nH]c2ccccc12)c1ccc(F)cc1F` (stereo not given), the activation was -1.44%. For `COc1ccccc1N1CCN(C(=O)C2Cc3ccccc3CN2C(=O)c2ccco2)CC1` (stereo not given) the value was 1.25%. The figure for `CCSc1ccccc1C(=O)Nc1ccc2c(c1)OCO2` is 80.8% (active); for `O=C(CCl)Nc1cccc(CP(=O)(c2ccccc2)c2ccccc2)c1` it is -0.56%. For `Cn1c2ccccc2n2c(=O)c(=O)n(CC(=O)c3ccc(F)cc3)nc12` the value was 0.34%. Regarding `COC(=O)c1[nH]c2ccccc2c1NC(=O)CN1CCCc2ccccc21`, the activation was 74.4% (active). The figure for `COCCCNC(=S)N1CCCC(c2nc3cc(C)c(C)cc3[nH]2)C1` (stereo not given) is 12.7%; for `Cc1nnc(NCCO)c2ccccc12` it is -2.09%; for `O=C(Nc1ccc(N2CCCCC2)cc1)c1cc(S(=O)(=O)N2CCOCC2)ccc1F` it is 0.49%. Regarding `Cn1cc(CCC(=O)NCc2ccc3c(c2)OCO3)c2ccccc21`, the activation is 8.58%. The figure for `NNc1nc2c(Cl)cccc2s1` is 115% (active); for `CC(C)C(C(=O)NC1CCCCC1)N(CC1CCCO1)C(=O)CNS(=O)(=O)c1ccc(F)cc1` (stereo not given) it is -1.33%; for `Cc1c2cnn(-c3ccccc3)c(=O)c2c(C)n1CCCC(=O)N1CCN(C)CC1` it is -2.09%. With `CC1(C)CC(=O)C=C(c2ccc3ncccc3c2)C1`, the activation was 8.47%. As for `COc1ccc(NC(=O)c2cnc(NS(=O)(=O)c3ccccc3)nc2)cc1`, the activation is -2.22%. For `CCOC(=O)c1nnn(-c2nonc2-n2cccc2)c1CN1CCC(C(=O)OCC)CC1` the value was 0.56%.

The record behind these values is PubChem BioAssay AID2796 (The Scripps Research Institute Molecular Screening Center, 2010).
